Assay results as given in PubChem BioAssay (NCATS).
Results filed as inconclusive are left out. Activity calls are given as the source filed them. Unless noted, calls come from the whole dose curve; as a rule, active = well fitted curve in the direction sought with a large enough effect; inconclusive = small, poorly fitted or top-dose-only effect, or another doubt; inactive = no such curve, though single readings can be large; an effect the other way counts as inactive or inconclusive.

Tests used:
[1] = biological target: ATP-dependent 6-phosphofructokinase (Trypanosoma brucei brucei) (UniProt O15648); experiment: qHTS Assay to Find Inhibitors of T. brucei phosphofructokinase: hit validation (AID 492961);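 note: luminescence reports ADP formed as PFK phosphorylates fructose-6-phosphate with ATP; % is set by controls: 0 for no effect and ±100 for the full control effect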
Method in brief: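 Inhibition of parasite PFK is measured as reduced ADP formation, quantified via luciferase after ATP depletion. Assay used 0.1 mM ATP, 0.5 mM F6P, 1.25 nM enzyme, 45 min incubation.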

[2] = biological target: Luciferin 4-monooxygenase (Photinus pyralis) (UniProt P08659); experiment: Biochemical firefly luciferase enzyme assay for NPC (AID 624030);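 note: purified P. pyralis luciferase at 10 nM with luciferin and ATP substrate; 0% = DMSO and -100% = full luciferase inhibition by PTC124 control; nearly all actives have a fitted effect of over 70% in size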
Method in brief: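 Purified P. pyralis luciferase at 10 nM in 50 mM Tris Acetate (final), luminescence read within 5 minutes of enzyme addition to compounds. Activity normalised to PTC124 versus DMSO; concentration-response curves classed by r2, magnitude and activity.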

[3] = S16 Schwann cell PMP22 intronic element beta-lactamase assay (AID 624044; calls by dose curve; note: nearly all actives have a fitted effect of over 15% in size; note: potency is the fitted concentration of half-maximal effect;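 for ratio activity, negative = inhibition: 0% = DMSO and -100% = potassium clavulanate positive control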); conditions: S16 rat Schwann cells, PMP22 element beta-lactamase FRET, 24 h; ratio activity, negative = inhibition: at 38.3 µM (top of the series)
Method in brief: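 Rat S16 Schwann cells with beta-Lac driven by a PMP22 intronic element, compound-treated 24 h at 37 °C. LiveBLAzer FRET B/G read: 460 nm normalized to potassium clavulanate vs DMSO; 535 nm FRET as viability; concentration-effect curves classified.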

[4] = qHTS profiling for inhibitors of Plasmodium falciparum proliferation (AID 504749); note: nearly all actives have a fitted effect of over 60% in size; note: potency is the fitted concentration of half-maximal effect;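 for activity, negative = inhibition: 0% = DMSO vehicle and full inhibition = artemisinin control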; conditions: P. falciparum in erythrocytes, SYBR Green DNA, 72 h, at 28.7 µM (top of the series)
Method in brief: (§1)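 P. falciparum-infected erythrocytes (0.3% parasitemia, 2.5% hematocrit) incubated with compound 72 h at 37 C, 5% CO2. Parasite DNA detected by SYBR Green after lysis, overnight at room temperature; normalised to 0.29 uM artemisinin and DMSO.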

[5] = tested on: CP192; experiment: as above; conditions: P. falciparum in erythrocytes, SYBR Green DNA, 72 h; series mostly up to 28.7 µM
Method in brief: as §1

[6] = tested on: CP201; experiment: as above; conditions: P. falciparum in erythrocytes, SYBR Green DNA, 72 h; series mostly up to 28.7 µM
Method in brief: as §1

[7] = tested on: CP211; experiment: as above; conditions: P. falciparum in erythrocytes, SYBR Green DNA, 72 h; series mostly up to 28.7 µM
Method in brief: as §1

[8] = tested on: CP238; experiment: as above; conditions: P. falciparum in erythrocytes, SYBR Green DNA, 72 h; series mostly up to 28.7 µM
Method in brief: as §1

[9] = tested on: CP262; experiment: as above; conditions: P. falciparum in erythrocytes, SYBR Green DNA, 72 h; series mostly up to 28.7 µM
Method in brief: as §1

[10] = tested on: CP269; experiment: as above; conditions: P. falciparum in erythrocytes, SYBR Green DNA, 72 h; series mostly up to 28.7 µM
Method in brief: as §1

[11] = tested on: CP286; experiment: as above; conditions: P. falciparum in erythrocytes, SYBR Green DNA, 72 h; series mostly up to 28.7 µM
Method in brief: as §1

[12] = tested on: CP315; experiment: as above; conditions: P. falciparum in erythrocytes, SYBR Green DNA, 72 h; series mostly up to 28.7 µM
Method in brief: as §1

[13] = tested on: CP325; experiment: as above; conditions: P. falciparum in erythrocytes, SYBR Green DNA, 72 h; series mostly up to 28.7 µM
Method in brief: as §1

[14] = tested on: CP329; experiment: as above; conditions: P. falciparum in erythrocytes, SYBR Green DNA, 72 h; series mostly up to 28.7 µM
Method in brief: as §1

[15] = tested on: DFO2036; experiment: as above; conditions: P. falciparum in erythrocytes, SYBR Green DNA, 72 h; series mostly up to 28.7 µM
Method in brief: as §1

[16] = tested on: FAB9; experiment: as above; conditions: P. falciparum in erythrocytes, SYBR Green DNA, 72 h; series mostly up to 28.7 µM
Method in brief: as §1

[17] = tested on: JCK; experiment: as above; conditions: P. falciparum in erythrocytes, SYBR Green DNA, 72 h; series mostly up to 28.7 µM
Method in brief: as §1

[18] = tested on: N140; experiment: as above; conditions: P. falciparum in erythrocytes, SYBR Green DNA, 72 h; series mostly up to 28.7 µM
Method in brief: as §1

[19] = tested on: PC49; experiment: as above; conditions: P. falciparum in erythrocytes, SYBR Green DNA, 72 h; series mostly up to 28.7 µM
Method in brief: as §1

[20] = tested on: Dd2; experiment: as above; conditions: P. falciparum in erythrocytes, SYBR Green DNA, 72 h; series mostly up to 28.7 µM
Method in brief: as §1

Chain of Luciferin 4-monooxygenase (Photinus pyralis) (P08659 whole entry, looked up): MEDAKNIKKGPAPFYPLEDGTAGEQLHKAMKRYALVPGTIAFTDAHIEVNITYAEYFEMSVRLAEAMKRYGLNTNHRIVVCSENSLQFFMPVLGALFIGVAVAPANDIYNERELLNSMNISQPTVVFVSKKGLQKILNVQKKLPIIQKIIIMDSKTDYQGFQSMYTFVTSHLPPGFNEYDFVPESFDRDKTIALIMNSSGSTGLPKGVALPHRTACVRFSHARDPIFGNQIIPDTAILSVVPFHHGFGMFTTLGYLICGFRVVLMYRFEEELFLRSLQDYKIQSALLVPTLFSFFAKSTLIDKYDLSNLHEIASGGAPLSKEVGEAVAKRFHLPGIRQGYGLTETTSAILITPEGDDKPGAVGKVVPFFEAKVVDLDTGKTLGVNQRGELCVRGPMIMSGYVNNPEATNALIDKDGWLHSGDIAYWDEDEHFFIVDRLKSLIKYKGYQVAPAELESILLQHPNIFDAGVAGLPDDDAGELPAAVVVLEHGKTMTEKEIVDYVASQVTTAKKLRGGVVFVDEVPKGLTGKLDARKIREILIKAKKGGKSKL
Chain of ATP-dependent 6-phosphofructokinase (Trypanosoma brucei brucei) (O15648 whole entry, looked up): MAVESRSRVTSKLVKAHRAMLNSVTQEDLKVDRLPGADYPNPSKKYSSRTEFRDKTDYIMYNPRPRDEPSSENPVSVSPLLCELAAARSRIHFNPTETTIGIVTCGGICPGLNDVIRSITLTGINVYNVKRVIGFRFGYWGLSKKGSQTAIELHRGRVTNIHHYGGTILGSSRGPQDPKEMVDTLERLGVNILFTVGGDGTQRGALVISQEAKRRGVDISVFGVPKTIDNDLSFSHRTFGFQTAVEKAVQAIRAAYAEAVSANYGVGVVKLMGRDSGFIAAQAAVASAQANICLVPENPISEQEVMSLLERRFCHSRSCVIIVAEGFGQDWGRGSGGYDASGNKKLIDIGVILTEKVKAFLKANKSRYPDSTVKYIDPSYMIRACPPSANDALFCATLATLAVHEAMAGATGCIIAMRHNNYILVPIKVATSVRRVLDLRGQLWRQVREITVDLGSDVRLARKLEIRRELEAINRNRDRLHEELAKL

Cc1c(C)c2c(c(C)c1O)CCC(C)(CCCC(C)CCCC(C)CCCC(C)C)O2 (stereo not given)
inactive: Potency [1] | Potency [2] | Potency [3] | activity, negative = inhibition ([4]; parasite line A) 15.7% | activity, negative = inhibition ([4]; parasite line B) 8.58% | Potency [5] | Potency [6] | Potency [7] | Potency [8] | Potency [9] | Potency [10] | Potency [11] | Potency [12] | Potency [13] | Potency [14] | Potency [15] | Potency [16] | Potency [17] | Potency [18] | Potency [19]

O=C1Oc2ccccc2C(=O)C1C(CC(O)c1ccc(-c2ccc(Br)cc2)cc1)c1ccccc1 (stereo not given)
inactive: Potency [1] | Potency [3] | activity, negative = inhibition ([4]; parasite line A) -67.1% | Potency [5] | Potency [6] | Potency [7] | Potency [8] | Potency [9] | Potency [10] | Potency [11] | Potency [12] | Potency [13] | Potency [14] | Potency [20] | Potency [16] | Potency [18] | Potency [19]

Nc1nc(Cl)nc2c1ncn2[C@@H]1O[C@H](CO)[C@H](O)C1F (stereo not given in full)
active: Potency [3] 8.91 µM
inactive: Potency [1] | Potency [2] | activity, negative = inhibition ([4]; parasite line A) -2.17% | Potency [5] | Potency [6] | Potency [7] | Potency [8] | Potency [9] | Potency [10] | Potency [11] | Potency [12] | Potency [13] | Potency [14] | Potency [15] | Potency [20] | Potency [16] | Potency [17] | Potency [18] | Potency [19]

CC1(C)SC2[C@@H](N=CN3CCCCCC3)C(=O)N2[C@H]1C(=O)O (stereo not given in full)
inactive: Potency [1] | Potency [2] | Potency [3] | activity, negative = inhibition ([4]; parasite line A) 0.0196% | activity, negative = inhibition ([4]; parasite line B) -13% | Potency [5] | Potency [6] | Potency [7] | Potency [8] | Potency [9] | Potency [10] | Potency [11] | Potency [12] | Potency [13] | Potency [14] | Potency [15] | Potency [20] | Potency [16] | Potency [17] | Potency [18] | Potency [19]

CN(C)CC[C@@](O)(c1ccccc1)c1ccccc1Cl
inactive: Potency [1] | Potency [2] | activity, negative = inhibition ([4]; parasite line A) -12.9% | Potency [9] | Potency [16]
active: Potency [8] 11.2 µM | Potency [10] 12 µM | Potency [11] 7.94 µM | Potency [13] 7.57 µM | Potency [15] 8.91 µM | Potency [20] 2 µM | Potency [18] 4.47 µM

C[C@H](CN1c2ccccc2Sc2cccnc21)N(C)C
inactive: Potency [1] | Potency [2] | Potency [3] | activity, negative = inhibition ([4]; parasite line A) -16.9% | activity, negative = inhibition ([4]; parasite line B) -1.99% | Potency [9] | Potency [16] | Potency [19]
active: Potency [8] 10 µM | Potency [11] 4.47 µM | Potency [15] 11.2 µM | Potency [20] 4.47 µM | Potency [18] 11.2 µM

COc1ccc(C(=O)/C(Br)=C/C(=O)O)cc1
inactive: Potency [1] | Potency [2] | Potency [3] | activity, negative = inhibition ([4]; parasite line A) -21.1% | activity, negative = inhibition ([4]; parasite line B) -8.61% | Potency [5] | Potency [6] | Potency [8] | Potency [9] | Potency [11] | Potency [12] | Potency [13] | Potency [14] | Potency [15] | Potency [20] | Potency [16] | Potency [17] | Potency [18] | Potency [19]

C=C1C(n2cnc3c(=O)[nH]c(N)nc32)C[C@H](O)[C@H]1CO (stereo not given in full)
inactive: Potency [1] | Potency [2] | Potency [3] | activity, negative = inhibition ([4]; parasite line A) 9.61% | activity, negative = inhibition ([4]; parasite line B) -7.65% | Potency [5] | Potency [6] | Potency [7] | Potency [8] | Potency [10] | Potency [12] | Potency [14] | Potency [15] | Potency [20] | Potency [16] | Potency [17] | Potency [18]

CC(C)(C)NC[C@H](O)CSc1nc(-c2ccc(C(N)=O)s2)cs1
inactive: Potency [1] | Potency [2] | Potency [3] | activity, negative = inhibition ([4]; parasite line A) -8.78% | activity, negative = inhibition ([4]; parasite line B) -3.22% | Potency [5] | Potency [6] | Potency [7] | Potency [8] | Potency [9] | Potency [10] | Potency [11] | Potency [12] | Potency [13] | Potency [14] | Potency [15] | Potency [20] | Potency [16] | Potency [17] | Potency [18] | Potency [19]

COC(=O)C1C2CC3c4[nH]c5cc(OC)ccc5c4CCN3CC2CC(OC)C1OC (stereo not given)
inactive: Potency [1] | Potency [2] | Potency [3] | activity, negative = inhibition ([4]; parasite line A) 2.01% | activity, negative = inhibition ([4]; parasite line B) -6.18% | Potency [5] | Potency [6] | Potency [7] | Potency [8] | Potency [9] | Potency [10] | Potency [11] | Potency [12] | Potency [13] | Potency [14] | Potency [15] | Potency [20] | Potency [16] | Potency [17] | Potency [18] | Potency [19]

CC1=C[C@@H](O)CC(C)(C)[C@@H]1/C=C/C(C)=C/C=C/C(C)=C/C=C/C=C(C)/C=C/C=C(C)/C=C/C1=C(C)C[C@H](O)CC1(C)C
active: Potency [20] 12.6 µM | Potency [18] 11.2 µM | Potency [19] 10 µM
inactive: Potency [1] | Potency [2] | Potency [3] | activity, negative = inhibition ([4]; parasite line A) -23.3% | Potency [5] | Potency [6] | Potency [7] | Potency [8] | Potency [9] | Potency [10] | Potency [11] | Potency [12] | Potency [13] | Potency [14] | Potency [15]

C=C1/C(=C\C=C2/CCC[C@]3(C)[C@@H]([C@H](C)/C=C/[C@@H](O)C4CC4)CC[C@@H]23)C[C@@H](O)C[C@@H]1O
inactive: Potency [1] | Potency [2] | Potency [3] | activity, negative = inhibition ([4]; parasite line A) -4.72% | activity, negative = inhibition ([4]; parasite line B) -23.6% | Potency [5] | Potency [6] | Potency [7] | Potency [8] | Potency [9] | Potency [10] | Potency [11] | Potency [12] | Potency [13] | Potency [14] | Potency [15] | Potency [20] | Potency [16] | Potency [17] | Potency [18] | Potency [19]
